Screens (PubChem BioAssay)
KB-3-1 cytotox – kills parental KB-3-1 adenocarcinoma cells; AID 1347075; Potency, µM (doses to about 46.1 µM), most hits filed as cytotoxic; KB-3-1 viability, CellTiter-Glo ATP luminescence, 72 h; 1.4% of 400,000 active; also: potency is read from the fitted curve at half-maximal effect; % is scaled to controls: 0 for no effect and ±100 for the full control effect; nearly all actives have a fitted effect of over 60% in size
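Parental KB-3-1 adenocarcinoma cells in phenol-red-free DMEM with 10% FBS were pin-treated with compounds at several concentrations, incubated 72 h at 37 °C, and viability read by CellTiter-Glo luminescence; concentration-effect curves were fitted after normalization.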
KB-V1 MDR tox – KB-V1 MDR subline cytotoxicity. KB-V1 MDR cells viability, CellTiter-Glo, 72 h. AID 1347076. 3.4% of 400,000 active. Potency, µM (titrated, usually from 46.1 µM), usual class: cytotoxic; also: potency is read from the fitted curve at half-maximal effect; % is scaled to controls: 0 for no effect and ±100 for the full control effect; nearly all actives have a fitted effect of over 60% in size
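Cytotoxicity via CellTiter-Glo luminescence after 72 h compound exposure at 37 degrees C. Cells: drug-selected KB-V1 line, DMEM phenol-red free plus 10% FBS. Compounds tested at multiple concentrations; normalized data fitted to concentration-effect curves.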
SW480 rerep – induces DNA re-replication in SW480 colon adenocarcinoma cells; SW480 DNA re-replication, Hoechst DNA content imaging, 48 h; Potency, µM (highest dose often 46.1 µM), for inactives: top-dose re-replication activation, most hits filed as activators; 1.8% of 340,000 active; also: potency is read from the fitted curve at half-maximal effect; % of control where 0% means no effect; nearly all actives have a fitted effect of over 55% in size
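Cells (250 per well) received 23 nL compound or DMSO by pin tool and were kept 48 hr at 37 C, 5% CO2. Nuclei were then stained with Hoechst for 40 min and scanned for DNA content.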
S-ASM inh – human S-ASM enzyme inhibition. placental ASM, HMU-PC fluorogenic substrate, 60 min. Potency, µM (series often up to 57.5 µM), for the others: at the highest dose activity change, negative = inhibition, usual class: inhibitors. AID 504937. P17405. 0.006% of 340,000 active; also: potency is read from the fitted curve at half-maximal effect
Target sequence (P17405 47-631 limits assumed): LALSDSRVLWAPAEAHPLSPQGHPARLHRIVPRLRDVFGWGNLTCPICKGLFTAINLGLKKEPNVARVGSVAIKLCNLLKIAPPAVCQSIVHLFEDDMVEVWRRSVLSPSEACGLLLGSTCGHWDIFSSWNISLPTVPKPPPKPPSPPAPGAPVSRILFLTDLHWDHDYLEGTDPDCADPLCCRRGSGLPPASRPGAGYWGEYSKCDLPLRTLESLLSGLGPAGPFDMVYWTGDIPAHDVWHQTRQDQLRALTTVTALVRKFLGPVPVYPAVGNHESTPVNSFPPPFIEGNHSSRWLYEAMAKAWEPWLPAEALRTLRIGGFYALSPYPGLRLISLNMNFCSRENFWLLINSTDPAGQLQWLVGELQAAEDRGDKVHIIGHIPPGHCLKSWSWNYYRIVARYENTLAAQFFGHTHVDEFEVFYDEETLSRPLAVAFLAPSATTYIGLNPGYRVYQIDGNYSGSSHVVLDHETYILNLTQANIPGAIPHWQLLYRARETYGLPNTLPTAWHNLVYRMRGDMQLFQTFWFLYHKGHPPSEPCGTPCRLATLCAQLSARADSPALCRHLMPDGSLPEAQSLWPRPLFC
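qHTS format. ASM enzyme prepared from human placenta hydrolyses the fluorogenic substrate HMU-PC0 (9 uM final) over 60 min at 37 °C after a 10 min compound preincubation.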
Giardia kill – kills Giardia lamblia. Giardia lamblia trophozoite viability. activity change, % at 7.66 µM, hits read low. 0.15% of 340,000 active; in the data active = activity change below about -80%; inconclusive = between about -30% and that limit;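 also: parasites exposed to compound for two days anaerobically before the ATP read; % is scaled to controls: 0 for no effect and ±100 for the full control effect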
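Luminescent ATP signal served as the viability read-out, measured 15-30 min after adding ATP detection reagent to trophozoites that had been incubated with compounds for 48 hrs at 37 deg C anaerobically at 100 cells/well.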
MCF10A rerep – DNA re-replication induction in MCF 10a cells. MCF 10A DNA re-replication, Hoechst nuclear intensity, 48 h. Potency, µM (titrated, usually from 46.1 µM), for the others: at the highest dose activity, positive = re-replication, actives largely listed as activators. 2.9% of 350,000 active; also: potency is read from the fitted curve at half-maximal effect; % of control where 0% means no effect; nearly all actives have a fitted effect of over 50% in size
Numbers without * were called inactive; i = inactive; ? = inconclusive; nt = not tested or not shown; [ ] = remark or other dose. The list is not random: actives were taken first. Their share in the collection is about 6.9%. Unless noted, calls follow the shape of the dose curve; as a rule, active = well fitted curve in the direction sought with a large enough effect; inconclusive = small, poorly fitted or top-dose-only effect, or another doubt; inactive = no such curve, though single readings can be large; an effect the other way counts as inactive or inconclusive.

SMILES | KB-3-1 cytotox | KB-V1 MDR tox | SW480 rerep | S-ASM inh | Giardia kill | MCF10A rerep
O=S(=O)(c1ccc(C(F)(F)F)cc1)N1CCN(c2nc(-c3ccccc3)nc3ccccc23)CC1 | i | i | nt | nt | 7 | nt
O=C(Nc1ccc(S(=O)(=O)N2CCCCC2c2cccnc2)cc1)c1ccc(Br)cc1 (configuration not stated) | ? | 12µM* | nt | nt | nt | nt
Nc1nc(Br)c2c(F)cccc2c1-c1ccc(Cl)cc1 | i | i | 21µM* | 63% | 16 | 7.3µM*
COc1cc(NC(=O)CC(C)S(=O)(=O)c2ccc3c(c2)NC(=O)CO3)cc(OC)c1OC (configuration not stated) | i | i | -12% | 3% | 36 | -2%
COC(=O)[C@@]12C[C@@H](CC(=O)NCc3cccc4ccccc34)C(=O)N(Cc3ccccc3)C1=CCC(C)(C)C2 | ? | 21µM* | nt | nt | nt | nt
Cc1ccc(S(=O)(=O)CC(=O)Nc2ccc(S(=O)(=O)Nc3ccccn3)cc2)cc1 | i | i | -50% | 0% | 9 | 1.5µM*
N#CC1=C(SCC(=O)NC23CC4CC(CC(C4)C2)C3)NC(=O)C(C#N)C12CCCCC2 (configuration not stated) | ? | 12µM* | 13% | -7% | 17 | 16µM*
COc1cccc(-c2nnc3n(Cc4ccccc4Cl)c(=O)c4ccccc4n23)c1O | i | i | nt | nt | nt | nt
c1coc(CNc2c3c(nc4ccccc24)CCC3)c1 | ? | ? | ? | 16% | 12 | 18µM*
Cc1ccc2c(=O)cc(C(=O)Nc3ccc(S(=O)(=O)N4CCC(C)CC4)cc3)oc2c1C | i | i | nt | nt | nt | nt
CCOCCCNC(=S)NCCCNc1nc2c(C)c(C)ccc2cc1C#N | i | ? | 21µM* | 407% | -18 | 18µM*
O=C(N/N=C/c1c[nH]c2ccccc12)c1[nH]c2ccc(Br)cc2c1-c1ccccc1 | 1.6µM* | ? | 8.2µM* | -2% | 11 | ?
O=S(=O)(c1ccc(Br)cc1)N1CCN(c2nc(-c3cccs3)nc3ccccc23)CC1 | i | i | nt | nt | -13 | nt
CC(=O)c1ccccc1NC(=O)CSCc1nc2sc(C)c(C)c2c(=O)[nH]1 | i | ? | -5% | 3% | 0 | 3%
Cc1ccc(-n2ncc3c(SCc4cccnc4)ncnc32)c(C)c1 | i | 5.8µM* | 2% | -2% | -30 | 11%
COC(=O)Cn1c(SCCOc2ccccc2OC)nc2ccccc21 | i | i | nt | nt | nt | nt
Cc1[nH]c2ccccc2c1/C=C/C(=O)c1ccccc1 | ? | ? | 18µM* | 21% | -12 | 21µM*
CCCc1cc(N2CCCC(C(=O)Nc3cc(Cl)ccc3OC)C2)n2ncnc2n1 (configuration not stated) | i | 13µM* | -10% | 34% | 10 | 17%
COc1ccc(OC)c(CCNC(=O)CS(=O)(=O)Cc2nc(-c3ccccc3Cl)oc2C)c1 | i | i | -7% | -3% | 10 | 12%
Cc1ccc(NS(=O)(=O)c2c(C)nc3sccn3c2=O)c(Cl)c1 | i | i | nt | nt | nt | nt
CCOC(=O)c1c(NC(=O)C(=O)N/N=C(\C)c2ccc(OC)cc2)sc2c1CCCCC2 | i | 3.3µM* | -5% | -3% | -15 | 8%
O=C(NNc1c2ccccc2nc2ccccc12)c1ccccc1O | i | 21µM* | -12% | 26% | -3 | 7%
CCSc1nccc(-c2nn(-c3ccc(C)cc3)ccc2=O)n1 | 2.1µM* | 2.6µM* | 7.3µM* | 3% | 15 | 5.2µM*
CC(C(=O)Nc1ccc2c(c1)OCO2)N(C)CC(=O)Nc1ccc(Cl)cc1 (configuration not stated) | i | 23µM* | -5% | -5% | -9 | -5%
Cc1ccc(OCc2cc(C(=O)N(C)Cc3cnn(C)c3)no2)cc1C | i | i | nt | nt | nt | nt
SMILES | KB-3-1 cytotox | KB-V1 MDR tox | SW480 rerep | S-ASM inh | Giardia kill | MCF10A rerep
CCOC(=O)c1ccc(N=c2sc(C(=O)OC)cc(=O)n2-c2ccc(C(=O)OCC)cc2)cc1 | ? | ? | ? | -18% | -13 | ?
O=C(Cn1c(SCC(=O)Nc2ccc(F)cc2)nc2ccccc21)NCc1ccccc1Cl | i | ? | nt | nt | nt | nt
Cc1ccc(NS(=O)(=O)c2ccc3[nH]c4c(c3c2)CCCCC4)cc1 | i | i | nt | nt | nt | nt
Cc1ccc(S(=O)(=O)N(C)c2ccc(C(=O)Nc3cccc(C)n3)cc2)cc1 | i | ? | -5% | -1% | -4 | ?
O=C(Nc1ccccc1N1CCCC1)c1cc(Cl)ccc1Cl | i | i | 7% | 3% | 5 | 17%
COc1cc(OC)cc(-c2c(-c3cccs3)c3cc(-c4ccc(OC)c(OC)c4)ccc3n2C)c1 | i | i | 10% | 41% | -18 | 16µM*
C=C(C)c1cccc(C(C)(C)NC(=O)Nc2ccccc2OCC)c1 | i | i | 0% | 3% | 13 | ?
Cn1nc(C(=O)Nc2cccc(C(F)(F)F)c2)c2ccccc2c1=O | i | 8.2µM* | -3% | -25% | 13 | 1%
O=c1c2ccccc2sn1-c1ccccc1 | ? | i | 12µM* | 2% | -3 | 9.2µM*
COC(=O)C1CCN(S(=O)(=O)c2cc3c4c(c2)CC(=O)N4CCC3)CC1 | i | i | nt | nt | nt | nt
CN(/N=C\c1ccc(O)c(O)c1)c1nc(-c2ccccc2)cc(-c2ccccc2)n1 | i | ? | 18µM* | -21% | -20 | ?
O=C(Nc1cccc2c1CCCC2)c1ccccc1Cl | i | i | -1% | -3% | -13 | 6%
CCn1nc(NC(=O)CC(C)C)c2cc3ccc(C)cc3nc21 | i | i | ? | 187% | 3 | ?
Nc1c(S(=O)(=O)c2cccs2)c2nc3ccccc3nc2n1/N=C/c1cccc(O)c1 | ? | ? | ? | 264% | 23 | 6.5µM*
Cc1cccc(S(=O)(=O)c2c(N)n(-c3ccccc3)c3nc4ccccc4nc23)c1 | i | 2.9µM* | -1% | i | -1 | 8%
Cc1cc(/C=N/NC(=O)Cn2c3ccccc3c(=O)c3ccccc32)c(C)n1-c1ccccc1 | i | i | 28% | i | -16 | 21µM*
CN(C)c1ccc(Sc2ccc3nc(N)nc(N)c3c2)cc1 | 8.2µM* | 8.2µM* | nt | nt | nt | nt
Cc1ccc(N2CCN(C(=O)c3cnn(-c4ccc(F)cc4F)c3C3CCN(C(=O)OC(C)(C)C)CC3)CC2)c(C)c1 | i | i | nt | nt | nt | nt
COc1ccccc1NC(=O)CC(=O)c1ccccc1 | i | ? | -11% | 0% | -25 | -2%
O=S(=O)(c1cccc(-c2n[nH]c(=S)n2-c2ccc(OC(F)(F)F)cc2)c1)N1CCOCC1 | i | i | -42% | -2% | -2 | 2%
Cc1ccsc1/C=C/C1=Cc2c(sc(NC(=O)CSc3n[nH]c(N)n3)c2C#N)C(C)(C)C1 | i | i | 15µM* | 451% | -10 | ?
COc1ccccc1/C=C/c1nc2ccccc2o1 | ? | i | nt | nt | nt | nt
